Results filed as inconclusive are left out. Unmarked numbers belong to inactive results. Active and inactive are the calls of the source. Calls come from the whole dose curve; as a rule, active = well fitted cell-killing curve with a large enough effect; inconclusive = small, poorly fitted or top-dose-only effect, or effect the other way; inactive = no such curve, though single readings can be large or run the other way.
Experiment: Quantitative High-Throughput drug screen in 47 multiple myeloma cell lines against the NCATS MIPE library collection: JJN3_DSMZ cell viability assay (AID 1918966; note: nearly all actives have a fitted effect of over 50% in size)
Details: JJN3 myeloma cells viability, CellTiter-Glo ATP, 48 h; series mostly up to 45.8 µM; viability, % of DMSO: at the top concentration
Text: PI: Beverly A. Mock Ph.D.
Laboratory of Cancer Biology and Genetics,
Center for Cancer Research, National Cancer Institute,
National Institute of Health, Bethesda, Maryland
Drug resistance and disease progression are common in multiple myeloma (MM) patients, underscoring the need for new therapeutic combinations. […] We hypothesized that effective combinations would reduce MYC expression and enhance p16 activity. […] These preclinical data identify potentially useful drug combinations for evaluation in drug-resistant MM and reveal potential mechanisms of combined drug sensitivity.
Described herein is the primary MIPE qHTS used to cherrypick compounds. Validated compounds were then further tested for potential synergistic activiy.
[1] Peat TJ, Gaikwad SM, Dubois W, Gyabaah-Kessie N, Zhang S, Gorjifard S, Phyo Z, Andres M, Hughitt VK, Simpson RM, Miller MA, Girvin AT, Taylor A, Williams D, D'Antonio N, Zhang Y, Rajagopalan A, Flietner E, Wilson K, Zhang X, Shinn P, Klumpp-Thomas C, McKnight C, Itkin Z, Chen L, Kazandijian D, Zhang J, Michalowski AM, Simmons JK, Keats J, Thomas CJ, Mock BA. Drug combinations identified by high-throughput screening promote cell cycle transition and upregulate Smad pathways in myeloma. Cancer Lett. 2023 Aug 1;568:216284. doi: 10.1016/j.canlet.2023.216284. Epub 2023 Jun 24. PMID: 37356470; PMCID: PMC10408729.
SEQUENCE No. (e.g., 1, 2, 3, etc.); […] (e.g., Cells, Incubation, Reagent, etc.); VALUE and DESCRIPTION.
1; Cells; 5 uL; white, solid bottom 1536-well Greiner assay plate.
2; Compounds; 23 nL; Kalypsis pin tool (Wako USA) equipped with a 1536-well pin head to transfer to the assay plates.
3; Incubation; 48 hours; 37C incubation.
4; Reagent;5uL; CellTiter Glo (Promega).
5; Detector; 425V; Luminescence; Viewlux PerkinElmer.
NOTES (numbers refer to Sequence numbers above)
1. The cell-based screening methods employed in this study were like those previously published. Briefly, the corresponding myeloma cell lines were screened in 1,536-well plates with 500 cells, 5-uL per well for inhibition of cell viability (assessed by measuring ATP levels with CellTiterGlo).
2. NCATS MIPE 4.0 library of approved and investigational drugs were added using the Kalypsis pin tool. Wells treated with DMSO only for 100% viability and media only wells for 0% viability were used as controls.
3. The assay plates were covered and incubated for 48 hours in a 37C, 5% CO2 incubator with controlled humidity.
4. After 48 hours, CellTilter-GloTM luminescent substrate mix (Promega) reagent was added to the assay plate and plates we incubated for 5 min at room temperature.
5. Signal was measured as median relative luminescence units on a ViewLux (PerkinElmer) multiplate reader.
[1] Heske CM, Davis MI, Baumgart JT, Wilson K, Gormally MV, Chen L, Zhang X, Ceribelli M, Duveau DY, Guha R, Ferrer M, Arnaldez FI, Ji J, Tran HL, Zhang Y, Mendoza A, Helman LJ, Thomas CJ. Matrix Screen Identifies Synergistic Combination of PARP Inhibitors and Nicotinamide Phosphoribosyltransferase (NAMPT) Inhibitors in Ewing Sarcoma. Clin Cancer Res. 2017 Dec 1;23(23):7301-7311. doi: 10.1158/1078-0432.CCR-17-1121. Epub 2017 Sep 12. PMID: 28899971; PMCID: PMC6636827.
Potency is the fitted concentration of half-maximal effect.

SMILES	Potency	viability, % of DMSO
Cc1cn(-c2cc(NC(=O)c3ccc(C)c(Nc4nccc(-c5cccnc5)n4)c3)cc(C(F)(F)F)c2)cn1	18.7 µM (active)	–
Cn1cc(-c2ccncc2)c(-c2ccc(OCc3ccc4ccccc4n3)cc2)n1	3.72 µM (active)	–
COC(=O)c1ccc2c(C(=Nc3ccc(N(C)C(=O)CN4CCN(C)CC4)cc3)c3ccccc3)c(O)[nH]c2c1	2.35 µM (active)	–
Nc1ccc(C(=O)c2cc3c(ccc4ccccc43)[nH]2)cc1	7.43 µM (active)	–
O=C(CCCCCCC(=O)Nc1ccc([C@H]2O[C@@H](CSc3nc(-c4ccccc4)c(-c4ccccc4)o3)C[C@@H](c3ccc(CO)cc3)O2)cc1)NO	13.2 µM (active)	–
COc1c(OCCCN2CCOCC2)ccc2c3n(c(=NC(=O)c4cnc(N)nc4)nc12)CCN3	3.23 µM (active)	–
OCc1ccc(-c2ccc(-c3ccc(CO)s3)o2)s1	16.6 µM (active)	–
CC[C@H]1CN2CCc3cc(OC)c(OC)cc3[C@H]2C[C@@H]1C[C@@H]1NCCc2cc(OC)c(OC)cc21	0.209 µM (active)	–
COc1ccc(CC2SC(=O)NC2=O)cc1C(=O)NCc1ccc(C(F)(F)F)cc1 (stereo not given)	–	89.9%
Cc1cc(Nc2cc(CN3CCOCC3)c3nc(C)c(Cc4ccc(Cl)cc4F)n3n2)n[nH]1	18.7 µM (active)	–
Cc1cc(Nc2cc(N3CCN(C)CC3)nc(Sc3ccc(NC(=O)C4CC4)cc3)n2)n[nH]1	16.6 µM (active)	–
CC=CC1=C(C(=O)O)N2C(=O)[C@H](NC(=O)[C@H](N)c3ccc(O)cc3)[C@@H]2SC1	–	129%
C=CC(=O)Nc1cc2c(Nc3ccc(F)c(Cl)c3)ncnc2cc1C#CC(C)(C)N1CCN(C)CC1	5.26 µM (active)	–
O=c1[nH]c(=O)n(C2CCCO2)cc1F (stereo not given)	–	130% [at 92.2 µM]
C[C@H]1C[C@@H]2[C@@H]([C@@H](O)C[C@@]3(C)[C@H]2CC[C@]3(O)C(=O)CO)[C@@]2(C)C=CC(=O)C=C12	–	133%
Cc1ccc(CN2CCNCC2)cc1NC(=O)CNc1ccc(F)c(F)c1	–	95.4%
CC1(C)CCC(c2ccc(Cl)cc2)=C(CN2CCN(c3ccc(C(=O)NS(=O)(=O)c4ccc(N[C@H](CCN5CCOCC5)CSc5ccccc5)c(S(=O)(=O)C(F)(F)F)c4)cc3)CC2)C1	9.35 µM (active)	–
C=CCn1c(=O)c2cnc(Nc3ccc(N4CCN(C)CC4)cc3)nc2n1-c1cccc(C(C)(C)O)n1	0.743 µM (active)	–
Cc1ccc(C(=O)Nc2ccc(CN3CCN(C)CC3)c(C(F)(F)F)c2)cc1C#Cc1cnc2cccnn12	2.64 µM (active)	–
COc1cc(C(=O)N2CCC(N3CCN(C)CC3)CC2)ccc1Nc1ncc2c(n1)N(C)c1ccccc1C(=O)N2C	3.72 µM (active)	–

SMILES	Potency	viability, % of DMSO
C=C1C(=CC=C2CCC[C@]3(C)[C@@H]([C@H](C)C=C[C@H](C)C(C)C)CC[C@@H]23)C[C@@H](O)C[C@@H]1O	0.833 µM (active)	–
Cc1ccc(C(N)=O)cc1Nc1nccc(-c2cn(C(C)C)c3cnccc23)n1	4.69 µM (active)	–
C1=CCOCc2cc(ccc2OCCN2CCCC2)Nc2nccc(n2)-c2cccc(c2)OCC1	4.18 µM (active)	–
CC(=O)Nc1sc2c(c1-c1nc3ccccc3s1)CNC2	16.6 µM (active)	–
C[C@@H]1COC(Nc2ccc3ncnc(Nc4ccc(OCc5nccs5)c(Cl)c4)c3c2)=N1	20.9 µM (active)	–
c1cc(-c2cnn3cc(-c4ccc(OCCN5CCCCC5)cc4)cnc23)ccn1	8.33 µM (active)	–
COCCn1c2c([n+](Cc3cnccn3)c1C)C(=O)c1ccccc1C2=O	0.0023 µM (active)	–
Cc1cc(Nc2cc(N3CCN(C)CC3)nc(C=Cc3ccccc3)n2)n[nH]1	30.3 µM (active)	–
CC(C)c1cc(C(=O)N2Cc3ccc(CN4CCN(C)CC4)cc3C2)c(O)cc1O	0.209 µM (active)	–
COC(=O)Nc1ccc(-c2nc(N3CCOCC3)c3cnn(C4CCN(Cc5cccnc5)CC4)c3n2)cc1	0.743 µM (active)	–
COC(=O)Nc1nc2ccc(C(=O)c3ccc(F)cc3)cc2[nH]1	2.35 µM (active)	–
Nc1ncnc2c1c(-c1cccc(OCc3ccccc3)c1)cn2C1CC(CN2CCCC2)C1 (stereo not given)	5.9 µM (active)	–
COc1cc2c(Oc3ccc(-c4cnc(Nc5ccc(F)cc5)n(C)c4=O)cc3F)ccnc2cc1OCCCN1CCOCC1	11.8 µM (active)	–
Nc1cc(C(F)(F)F)c(-c2cc(N3CCOCC3)nc(N3CCOCC3)n2)cn1	3.72 µM (active)	–
O=C(C=Cc1cccc(S(=O)(=O)Nc2ccccc2)c1)NO	3.4 µM (active)	–
CC(C)c1cnn2c(NCc3ccccc3)cc(N[C@@H](CO)[C@H](O)CO)nc12	0.132 µM (active)	–
CNC(=O)c1nn(C)c2c1C(C)(C)Cc1cnc(Nc3ccc(N4CCN(C)CC4)cc3)nc1-2	4.69 µM (active)	–
CNC(=O)c1cc(Oc2ccc(NC(=O)Nc3cc(C(C)(C)C)nn3-c3ccc4ncccc4c3)c(F)c2)ccn1	2.96 µM (active)	–
CC[C@@H]1C(=O)N(C)c2cnc(Nc3ccc(C(=O)NC4CCC(N5CCN(CC6CC6)CC5)CC4)cc3OC)nc2N1C(C)C (stereo not given in full)	2.64 µM (active)	–
CCn1nnc2c(N3CCOCC3)nc(-c3ccc(NC(=O)Nc4ccc(C(=O)N5CCN(C)CC5)cc4)cc3)nc21	0.0187 µM (active)	–

— PubChem BioAssay (NCATS)
